# Screening results: PubChem BioAssay, The Scripps Research Institute Molecular Screening Center
# FBW7 activator – human FBW7 E3 ligase activation, primary screen; Q969H0; AlphaScreen FBW7–phospho-cyclin E peptide binding, activator screen; normalized activity (activation), % at 26.1 µM; 650,000 tested, 0.13% active; in the data active = normalized activity above about 1.9%;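 also: purified mutant Fbw7 with reduced substrate affinity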
# GPR151 ag – human GPR151 activation | Q8TDV0 | PathHunter beta-arrestin GPR151 cells, luminescence | activation, % at 11.2 µM | 650,000 tested, 1% active; in the data active = activation above about 4.9%;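 also: 0% = median of compound wells and 100% = cells with positive control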
# Target sequence (Q8TDV0 whole entry, looked up): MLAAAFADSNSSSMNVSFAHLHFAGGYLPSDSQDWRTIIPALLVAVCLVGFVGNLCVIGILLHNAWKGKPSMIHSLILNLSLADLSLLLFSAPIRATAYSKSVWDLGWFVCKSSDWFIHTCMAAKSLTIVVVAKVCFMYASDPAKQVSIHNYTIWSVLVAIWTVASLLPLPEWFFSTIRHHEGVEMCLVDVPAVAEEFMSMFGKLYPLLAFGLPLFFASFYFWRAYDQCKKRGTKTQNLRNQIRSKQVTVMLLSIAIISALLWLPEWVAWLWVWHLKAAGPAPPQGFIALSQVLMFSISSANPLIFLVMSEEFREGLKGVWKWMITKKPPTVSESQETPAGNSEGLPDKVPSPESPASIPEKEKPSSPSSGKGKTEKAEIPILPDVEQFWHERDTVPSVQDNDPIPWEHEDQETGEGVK
# TEAD-YAP block – TEAD-YAP interaction inhibition; HEK-TIYL cells, TEAD-Gal4/YAP UAS-luciferase luminescence; inhibition, % at 9.12 µM; 640,000 tested, 1.4% active; in the data active = inhibition above about 32%;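 also: 0% = median of test compound wells and 100% = reference inhibitor wells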
# MITF inh – blocks human microphthalmia-associated transcription factor; O75030; AlphaScreen MITF homodimerization, bead proximity signal; inhibition, % at 2.6 µM; 650,000 tested, 0.91% active; in the data active = inhibition above about 50%;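 also: 0% = vehicle wells with protein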
# MITF confirm – confirmation of human MITF inhibitors. AID 1259372. shares compounds with MITF inh. AlphaScreen MITF homodimerization, biotin/His-MITF beads. inhibition, % at 2.6 µM. 4,700 tested, 16% active;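 active = inhibition above a cutoff derived from the DMSO control wells, cut at about 28% in these data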;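 also: 0% = MITF dimer wells with DMSO only; inhibitors lower the bead chemiluminescence by keeping MITF from dimerizing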
# AS interf DR – counter-screen: compounds optically interfering with AlphaScreen. AID 1259373. AlphaScreen optical interference counterscreen, cell-free. IC50, µM. 480 tested, 6% active. shares compounds with MITF inh; call rule not given here
# AlphaScreen intf2 – counter-screen: compounds optically interfering with AlphaScreen; shares compounds with MITF inh; LysRS AlphaScreen counterscreen, signal interference, triplicate; inhibition, % at 2.6 µM; 4,700 tested, 7.6% active;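 active = inhibition above a cutoff derived from the DMSO control wells, cut at about 30% in these data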
# Numbers without * were called inactive; x = no result given. This is a sample that favours compounds with a hit; in the whole collection about 3.5% have one here.
SMILES,FBW7 activator,GPR151 ag,TEAD-YAP block,MITF inh,MITF confirm,AlphaScreen intf2,others
O=C(N/N=C\c1cccc([N+](=O)[O-])c1)c1cnccn1,-0.1,-0.5,-21.2,65.5*,1.1,15.2,
CCOCCN1C(=O)Nc2ccccc2C(=O)N1C(C)(C)C,0.0,-0.2,6.9,-8.6,x,x,
N#C/C(=C\c1cc(Cl)ccc1O)c1nc2ccccc2s1,0.0,-0.4,-7.6,-9.0,x,x,
CCOc1ccc(CN(CCc2ccc3c(c2)OCO3)Cc2cccnc2)cc1,-0.2,0.7,3.6,59.7*,-3.6,-4.3,
CCN1CCN(CCCOc2ccccc2OCc2ccccc2)CC1,-0.1,-2.1,-8.7,69.4*,14.8,5.6,
c1nc(NCC2CCCO2)c2c3c(sc2n1)CCCC3 (stereo not given),0.1,1.2,-2.1,-1.3,x,x,
O=[N+]([O-])c1ccccc1S(=O)(=O)N1CCN(Cc2cccs2)CC1,-0.3,1.5,-4.3,54.6*,9.1,13.4,
COc1ccc(OCC(=O)N/N=C/c2ccc([N+](=O)[O-])o2)c(I)c1,-0.1,-0.5,10.5,10.6,x,x,
Nc1ccc(NCCO)c(N)c1,-1.1,-1.1,-1.1,56.6*,51.7*,-5.2,AS interf DR=>5.9
COc1ccc(NS(=O)(=O)c2cc(C(=O)Nc3ccccc3)ccc2OC)cc1,0.2,-0.6,1.8,-1.4,x,x,
COc1ccc(C(OCC(O)CNCCN(C)C)c2ccc(OC)cc2)cc1 (stereo not given),0.7,-1.1,-2.2,66.7*,10.9,10.4,
COc1cccc(OC)c1OCCCN1CC(C)OC(C)C1 (stereo not given),-0.2,0.7,5.9,62.0*,6.7,10.1,
O=C(c1ccccc1)c1ccc(OCCN2CCOCC2)cc1,-0.1,-0.4,-13.6,82.9*,2.0,4.0,
Fc1ccc(CNc2nccn3c(-c4cccc5cccnc45)cnc23)cc1,0.0,0.5,8.7,-20.8,x,x,
CCNC(=S)NNc1ccc([N+](=O)[O-])cc1S(=O)(=O)Nc1ccc(C)cc1C,-0.1,-0.8,17.6,24.6,x,x,
COc1ccc(C(=O)N2CCN(C3CCCC(C)C3)CC2)cc1 (stereo not given),0.1,0.9,6.5,51.9*,4.2,11.2,
CC1=C(C(=O)Nc2ccc(Br)cn2)C(c2cc([N+](=O)[O-])ccc2Cl)C2=C(CC(C)(C)CC2=O)N1 (stereo not given),-0.1,0.9,0.3,5.9,x,x,
COc1ccc(OC)c(CN2CCN(CCCc3ccccc3)CC2)c1,-0.1,0.9,0.0,65.7*,0.5,-3.4,
C=CCNCCOc1cc(C(C)C)ccc1C,0.0,-1.3,-6.3,3.4,x,x,
O=C(O)c1cc(S(=O)(=O)Nc2ccncc2)ccc1O,-0.1,1.2,3.5,66.3*,42.6*,8.9,AS interf DR=>7.05
COC(=O)CSC1=C(C#N)C(c2ccccc2Cl)C(C#N)C(=O)N1 (stereo not given),-0.1,0.8,8.6,-6.6,x,x,
C[C@@H](OCc1ccccc1)[C@@H]1NC(=O)[C@H]2CN(C(=O)NCc3ccccc3)CCN2C1=O,-0.5,-0.7,9.8,76.0*,71.2*,-12.7,AS interf DR=>6.48
CC(=O)Nc1cccc(-c2csc(NCc3ccccc3)n2)c1,0.2,0.3,-3.7,84.8*,9.4,8.9,
O=C(NCCc1ccc(O)cc1)c1ccnc(-c2cccs2)c1,0.0,0.7,7.1,51.3*,51.2*,-0.2,AS interf DR=>6.77
COc1cc(=O)n2c(c1C(=O)N1CCCC1)CCN(Cc1cn(C)c3ccccc13)CC2,0.9,0.1,4.8,11.9,x,x,
SMILES,FBW7 activator,GPR151 ag,TEAD-YAP block,MITF inh,MITF confirm,AlphaScreen intf2,others
Cc1cccc(C)c1NC(=O)C(Cc1c[nH]c2ccccc12)NC(=O)OC(C)(C)C (stereo not given),0.0,1.3,-1.5,62.6*,9.4,11.1,
CCC(=O)NNc1nc2c(c(=O)n1-c1ccccc1)C1(CCCC1)Cc1ccccc1-2,0.8,-0.3,7.3,4.6,x,x,
COc1ccc(C2=CC(c3ccc(Cl)cc3)n3c(nc4ccccc43)N2)cc1 (stereo not given),-0.1,-1.4,-9.8,-9.3,x,x,
COc1ccc(OC)c(CN2CCN(Cc3ccccc3Cl)CC2)c1,-0.2,-1.1,-1.6,76.5*,13.6,16.0,
COc1ccc(CN2CCN(Cc3ccccc3Cl)CC2)c(OC)c1,0.0,0.7,0.0,79.8*,4.7,18.0,
COc1cc(CN2CCN(Cc3cccc(Cl)c3)CC2)cc(OC)c1,-0.1,1.4,-1.3,73.5*,6.7,3.8,
Fc1ccc2c(c1)/C(=N\NC(=S)Nc1ccccc1)CCO2,0.1,-0.3,2.3,2.5,x,x,
COc1ccccc1CN1CCN(Cc2ccc(OC)c(OC)c2)CC1,0.0,0.3,-1.2,61.7*,6.7,12.9,
Cc1ccccc1C(=O)Nc1ccc2cn[nH]c2c1,0.1,-1.7,-19.3,-2.4,x,x,
CC(C)Nc1cc(N2CCC(=O)CC2)c2noc3c2c1C(=O)c1ccccc1-3,-0.4,-0.4,-16.3,22.2,x,x,
CCOC(=O)c1nn(-c2ccc(C)c(C)c2)cc1O,-0.2,-0.3,-35.2,-1.2,x,x,
COc1ccccc1/C=C/CN1CCN(CCOCCO)CC1,0.2,1.0,17.6,53.6*,-1.6,-3.8,
Cc1ccc(C(=O)Nc2ccccc2C#N)c(Cl)c1,0.5,-0.3,-32.5,62.6*,4.7,7.0,
COC(CNC1CCCc2c1[nH]c1ccc(C)cc21)OC (stereo not given),-0.1,0.0,14.3,2.2,x,x,
Fc1ccc(NCc2nnc(SCCN3CCOCC3)n2-c2ccccc2)cc1,0.0,-0.5,2.6,67.1*,10.8,9.8,
CCN1CCN(CCOc2ccc(OCc3ccccc3)cc2)CC1,-0.2,1.0,-31.7,68.6*,8.8,14.5,
COC(=O)CCNCC(c1ccco1)N1CCCCC1 (stereo not given),-0.2,-0.4,1.0,53.6*,-1.8,0.8,
CN(C)C(=O)C1C2NC(=S)N(c3ccc(Br)cc3)C1(C)Oc1ccc(Cl)cc12 (stereo not given),-0.1,-0.9,8.3,68.1*,22.8,10.3,
Cc1cnc(CNc2cc(-c3cccnc3)nc(-c3cccnc3)n2)nc1,-0.5,-0.5,5.6,77.9*,13.4,26.4,
O=C(CSc1ncccn1)N1CCC(CO)(Cc2cccc(C(F)(F)F)c2)CC1,-0.1,0.8,-3.7,5.4,x,x,
Fc1ccccc1-c1ccc(OCCN2CCOCC2)nc1,-0.5,-1.0,-42.4,1.3,x,x,
Cc1ccc([N+](=O)[O-])c(OCCCN2CCOCC2)c1,-0.3,-0.6,-7.0,-10.5,x,x,
COc1cc(OC)cc(C(=O)N2CCN(Cc3ccccc3[N+](=O)[O-])CC2)c1,-0.3,-1.8,7.2,61.0*,-3.6,9.3,
N#Cc1cc([N+](=O)[O-])ccc1NC(=O)COC(=O)C1CC1,-0.1,1.3,3.3,8.7,x,x,
Cc1cc(C)c(C(=O)N2CCC(=O)N(Cc3cn4cccc(C)c4n3)CC2)[nH]1,0.1,2.7,-7.1,-0.5,x,x,
